# Screening results (PubChem)
# Only some compounds are listed: those with a hit (about 2.4% of all), similar ones and a draw of the others.
# PHOSPHO1 inh – PHOSPHO1 (human) inhibition. Q8TCT1. inhibition, % at 13.3 µM. AID 1565. 290,000 compounds, 1.1% hits. recombinant PHOSPHO1, absorbance phosphatase assay; in the data active means inhibition above about 60%
# Target sequence (Q8TCT1 whole entry, looked up): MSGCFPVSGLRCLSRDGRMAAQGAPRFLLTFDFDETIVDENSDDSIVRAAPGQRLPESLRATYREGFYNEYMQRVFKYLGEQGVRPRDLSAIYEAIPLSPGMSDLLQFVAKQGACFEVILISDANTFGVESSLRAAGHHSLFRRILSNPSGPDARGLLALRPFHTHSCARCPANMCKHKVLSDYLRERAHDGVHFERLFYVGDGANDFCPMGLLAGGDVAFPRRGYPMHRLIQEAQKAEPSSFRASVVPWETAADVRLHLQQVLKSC
# MLLE-PAM2 inh – inhibitors of microRNA-mediated deadenylation, human PABP1 MLLE binding; inhibition, % at 20 µM; P11940; GST-MLLE / FITC-PAM2 fluorescence polarization; 360,000 compounds, 0.36% hits; in the data active means inhibition above about 35%, passing the limit was not always enough
# Efa HMGR inh – E. faecalis class II HMG-CoA reductase inhibition. AID 1066. purified E. faecalis HMGR, NADPH absorbance 340 nm kinetic. inhibition, % at 10 µM. 190,000 compounds, 0.41% hits;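 active means inhibition above a set limit, the median over all tested compounds plus 3 SD, cut at about 9.5% in these data; inconclusive means no clear call, values can overlap the other calls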;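 further: enzyme runs in reverse so mevalonate oxidation gives rising NADPH absorbance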
# eIF4H FP inh – inhibitors of RNA binding by human eIF4H; Q15056; eIF4H fluorescence polarization binding assay; inhibition, % at 35 µM; 290,000 compounds, 0.94% hits;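 further: calls also rest on retests at 20 µM and on dose response follow-up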
# PABP FP inh – blocks human PABP binding to poly(A) RNA; 290,000 compounds, 1% hits; AID 2014; fluorescence polarization; P11940; calls only at 35 µM;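 further: calls also rest on retests at 20 µM and on dose response follow-up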
# A number is an active result; 0 = inactive; ? = inconclusive; - = no result given; + = active, no number; ! = not confirmed by another sample. Unless noted, how the calls were made is not given here.
SMILES,PHOSPHO1 inh,MLLE-PAM2 inh,Efa HMGR inh,eIF4H FP inh,PABP FP inh
COC(=O)c1ccccc1NC(=O)CSc1nc2ncccc2[nH]1,64,0,0,0,0
COc1ccc2ccccc2c1/C=N/NC(=O)c1cccc([N+](=O)[O-])c1,-,0,-,0,0
CCc1cccc(OCCOC(=O)CNS(=O)(=O)c2ccc(NC(C)=O)cc2)c1,-,0,-,-,-
CCOC(=O)N1CCN(CC(=O)Nc2c(C(=O)OC)[nH]c3ccccc23)CC1,0,0,0,0,0
CCNC(=O)CSc1nnc(-c2cccc(S(=O)(=O)N3CCOCC3)c2)o1,-,0,-,-,-
CN(C)C=NC(=O)c1cn(-c2ccc(F)cc2)c(=O)c2ccccc12,0,0,0,9.9,0
COc1ccc(S(=O)(=O)N2CCC(C(=O)NC3CC(C)(C)NC(C)(C)C3)CC2)cc1,70,0,-,-,-
Cc1csc(-c2ccc3cc(Cl)cc(Cl)c3n2)n1,-,0,-,-,-
Nc1nnnn1/N=C/c1cc(Cl)ccc1O,0,49,-,0,0
COC(=O)CCCC1=CC2=CC(=O)C(C)(OC(=O)c3cccs3)C(=O)C2=CN1Cc1ccco1 (configuration not stated),0,0,-,61,+
COc1cc(/C=N\Nc2ccc([N+](=O)[O-])cc2)ccc1OCC(=O)Nc1ccc(C)c(C)c1,0,0,0,?,+
Cc1n[nH]c(=S)n(NC(=O)CC(=O)Nn2c(=S)[nH]nc(C)c2=O)c1=O,0,0,0,0,0
Cc1ccc(NC(=O)Cc2cc(C(=O)O)c3ccccc3n2)c(C)c1,0,0,0,0,0
c1cnc(N2CCN(Cc3ccc4c(c3)OCO4)CC2)nc1,0,0,0,51!,+!
O=C(c1ccccc1F)n1c2c(c3ccccc31)CCCC2,0,0,-,0,0
COCCn1c(-c2ccc(OC)cc2)c(-c2ccc(OC)cc2)oc1=O,0,0,-,0,0
Cc1ccccc1NC(=O)c1sc2nc3c(c(-c4ccco4)c2c1N)CCC3,75.7,0,0,88.0,+
CN(/N=C/c1c[nH]c2ccccc12)c1cnn(-c2ccc(F)c(Cl)c2)c(=O)c1Cl,0,0,0,78,+
COc1ccc(-c2csc(NC(=S)NC(=O)/C=C/c3ccco3)n2)cc1OC,0,0,0,89,+
CC(Cc1c[nH]c2ccccc12)C(=O)NCc1ccco1 (configuration not stated),0,0,-,99,0
O=c1c2cc(N3CCOCC3)ccc2[nH]c(=S)n1Cc1ccco1,0,0,0,90.7,+
CCN(CC)S(=O)(=O)c1cccc(-c2n[nH]c(=S)n2/N=C/c2ccc(Br)cc2)c1,70,0,0,0,0
COc1ccc(C(=O)OCC(=O)c2ccc3c(c2)NC(=O)CO3)cc1S(=O)(=O)N1CCOCC1,-,0,-,-,-
Cc1ccc(O)c(C=Nc2cc(C)ccc2O)c1,0,0,0,0,0
COc1ccc(CC(=O)OCc2cc3ccccc3[nH]c2=O)cc1,0,0,0,0,0
SMILES,PHOSPHO1 inh,MLLE-PAM2 inh,Efa HMGR inh,eIF4H FP inh,PABP FP inh
Cc1ccc(S(=O)(=O)CC(=O)N2CCCC2)cc1,0,0,0,0,0
COc1ccc(-c2ccc3c(N)c(C(=O)c4cccc(OC)c4)sc3n2)cc1,89,0,0,0,0
CC1=CC(C#N)(C#N)C(C#N)(C#N)C(c2ccccc2)N1 (configuration not stated),0,-,0,102,+
CCN(CC)CCCC(C)NC(=O)c1ccc(C(F)(F)F)cc1 (configuration not stated),0,0,0,+,+
COc1cc(C(=O)NN=Cc2ccc(N(C)C)cc2)cc(OC)c1OC,-,0,-,-,-
COC(=O)c1ccccc1NS(=O)(=O)c1c(C)noc1C,0,0,-,0,0
Cc1ccc(/C=N/Nc2cccc3cccnc23)c(O)c1,97.5,0,0,0,0
Cc1cccnc1NC(=O)CN1C(=O)c2ccccc2S1(=O)=O,-,0,-,-,-
CCC(=O)N(c1nnc(SCC(=O)c2ccc[nH]2)s1)C1CC1,-,0,-,-,-
CN(C)CCCNc1c2c(nc3ccccc13)CCC2,0,0,-,0,+
Cn1cc(/C=N/NC(=O)c2cc3cc(Br)ccc3o2)c2ccccc21,0,0,-,0,0
CCc1nnc(NCC(=O)N2CCc3ccccc32)s1,69,0,0,0,0
C=CC[C@H](CC(=O)NCCO)C(=O)NCCOC(=O)[C@@H](CC=C)Cc1ccc(F)cc1,-,0,-,-,-
Cc1ccc(C(=O)c2coc3c2C(=O)C(=O)c2ccccc2-3)cc1,84.6,0,0,0,0
Cc1nc(-n2[nH]c3c(c2=O)CCCC3)[nH]c(=O)c1Cc1ccccc1,0,0,0,?,+
O=C(CCC1CCCN(C(=O)c2ccc3[nH]ccc3c2)C1)N1CCN(c2ccccn2)CC1 (configuration not stated),64.2,0,0,0,0
O=C(/C=C/c1ccco1)NC(=S)Nc1ccccc1,0,0,-,0,0
O=C(O)C1CC=CCC1C(=O)Nc1ccc(N2CCN(Cc3ccccc3)CC2)cc1 (configuration not stated),0,0,0,0,0
Cc1ccc(S(=O)(=O)N[C@H](C(=O)Oc2ccc3c(C(F)(F)F)cc(=O)oc3c2)c2ccccc2)cc1,0,36,0,0,0
COc1ccc(-n2nc(C(=O)NCc3ccco3)c3c4ccccc4n(C)c3c2=O)cc1,0,0,0,2.8,+
COc1cccc2cc(C(=O)NC3CC4CCC3C4)oc12 (configuration not stated),-,0,-,0,0
CCCCC(=O)C1=C(N2CCCC2)CC(C)(C)CC1=O,-,0,12,-,-
CC1(C2CC2)NC(=O)N(CC(=O)NCC(=O)Nc2ccc(F)c(F)c2F)C1=O (configuration not stated),-,0,-,-,-
Cn1nnc(NC(=S)NC(=O)c2cccc3c(Br)cccc23)n1,0,40,-,0,0
N#Cc1ccccc1S(=O)(=O)N1CCN(C(=O)CN2C(=O)NC3(CCCC3)C2=O)CC1,-,0,-,-,-
SMILES,PHOSPHO1 inh,MLLE-PAM2 inh,Efa HMGR inh,eIF4H FP inh,PABP FP inh
CCCS(=O)(=O)c1ccc(COC(=O)c2cccc(NC(=O)C(C)C)c2)cc1,0,0,0,+,+
C=C(C)C(=O)Nc1cccc(C2=NOC3(C2)C[C@H](C(N)=O)N(C(=O)/C=C/C)C3)c1 (some centres not stated),0,0,-,88,+
O=C(/C=C/c1ccccc1)Nc1scc(-c2ccccc2)c1C(=O)O,0,0,0,0,0
CC[C@H]1C(=O)[C@@H](Cc2ccccc2)[C@@H]2CCN3C(=O)CCC[C@H]1[C@H]23,-,0,-,-,-
CC(=O)Nc1ccc(CN2C(=O)C(CCc3ccccc3)ON=C2c2cnccn2)cc1 (configuration not stated),-,0,-,-,-
CC1(c2ccccc2)NC(=O)N(CC(=O)Nc2ccc(N3CCOCC3)cc2)C1=O (configuration not stated),-,0,-,-,-
N#C/C(=C\c1ccc[nH]1)C(=O)Nc1ccccc1[N+](=O)[O-],0,0,-,79,+
Cc1cccc(C(=O)N[C@H](C(=O)OCc2cc(=O)n3c(n2)sc2ccccc23)C(C)C)c1,0,0,0,85.4,+
C=CCOc1ccc(C2OC34CCCCC3C(C#N)(C#N)C2(C#N)C(=N)O4)cc1 (configuration not stated),0,0,0,84,+
O=C(O)CCSCC(=O)c1ccc2c(c1)OCCO2,77.7,0,0,0,0
CC(C)(C)c1nnc2sc(SCC(=O)c3ccccc3)nn2c1=O,0,0,0,0,0
CCOC(=O)/C(=N/Nc1ccccc1)c1csc(Nc2ccccc2)n1,0,0,0,0,0
O=C(NC1CCCC1)C1CCN(C(=O)c2cccc(Cl)c2)CC1,0,0,-,0,0
N#CC1=C(N)C(C#N)(C#N)[C@H](c2cccnc2)[C@H]2CN(C(=O)OCc3ccccc3)CC=C12,0,0,0,0,0
